# High-throughput results deposited in PubChem BioAssay by Milwaukee Institute for Drug Discovery.
# NS3h inh CB: HCV NS3 helicase inhibitors, primary screen, biochemical, fluorescence polarization, ChemBridge library; 1.6% of 16,000 active; NS3h Cy5-dT15 DNA binding; Hepatitis C virus NS3 helicase; inhibition, % at 100 µM;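 active = inhibition above the average over every tested compound plus 3 SD, cut at about 40% in these data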
# Cy5 interf NS3h: Cy5 fluorescence quenchers or enhancers, artefact control for HCV NS3 helicase inhibitor project, biochemical, ChemBridge library, Cy5 readout. 6% of 16,000 active. fluorescence interference ratio at 100 µM. Cy5-dT15 DNA with NS3h, fluorescence interference; actives lie on both sides; signal over control mean, under 1 quenches;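 active = compound fluorescence over control fluorescence at most 0.8, a quencher, or at least a set upper limit, an enhancer; inactive = ratio between 0.8 and the set upper limit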
# HCV NS3h conf: HCV NS3 helicase inhibitors, retest, confirmation, biochemical, fluorescence polarization, ChemBridge library; AID 720485, 2013; inhibition, % at 100 µM; shares compounds with NS3h inh CB; 20% of 240 active; NS3h binding to Cy5-dT15 DNA;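 active = percent inhibition of 50% or more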
# SSB FP counter: E. coli SSB-DNA binding inhibitors, counter-screen for HCV NS3 helicase inhibitor project, biochemical, fluorescence polarization, selected ChemBridge compounds. inhibition, % at 100 µM. AID 720486, 2013. 40% of 240 active. E. coli SSB binding Cy5-dT15. shares compounds with NS3h inh CB;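 active = inhibition of at least 50%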;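 note: displacers lower Cy5 polarization so higher inhibition means more SSB displaced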
# Target sequence (P0AGE0 whole entry, looked up): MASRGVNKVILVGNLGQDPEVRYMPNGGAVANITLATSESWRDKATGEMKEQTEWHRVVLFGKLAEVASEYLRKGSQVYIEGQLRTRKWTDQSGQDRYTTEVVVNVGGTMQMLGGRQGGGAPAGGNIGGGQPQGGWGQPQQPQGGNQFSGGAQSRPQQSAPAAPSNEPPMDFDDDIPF
# Cy5 SSB interf: Cy5 fluorescence interference with SSB-bound oligo, artefact control for HCV NS3 helicase inhibitor project, biochemical, E. coli SSB, selected ChemBridge compounds. Cy5-dT15/E. coli SSB fluorescence interference; actives lie on both sides. 8% of 240 active. fluorescence interference ratio at 100 µM. shares compounds with NS3h inh CB;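 active = fluorescence interference ratio at or above 1.2, signal boosting, or at or below 0.8, signal quenching; inactive = ratio between 0.8 and 1.2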;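 note: ratio of compound well signal to mean negative control signal so 1 means no effect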
# Cy5 fluor confirm: Cy5-DNA-NS3h complex fluorescence interference, confirmation, artefact control for HCV NS3 helicase inhibitor project, biochemical, ChemBridge library; Cy5-dT15 DNA/NS3h fluorescence interference counterscreen; fluorescence interference ratio at 100 µM, hits read low; shares compounds with NS3h inh CB; 44% of 240 active;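 active = fluorescence interference ratio at or below 0.8 quencher or at or above a set limitenhancer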;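 note: ratio of compound fluorescence to mean of negative controls so 1 means no interference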
# Numbers without * were called inactive; ! = repeats disagree. Only some compounds are listed: those with a hit (about 7.6% of all), similar ones and a draw of the others.
SMILES,NS3h inh CB,Cy5 interf NS3h,others
O=C1NC(=O)N(c2ccccc2)C(=O)/C1=C\c1ccc(-c2ccc(C(=O)O)cc2)o1,83.1*,0.953,HCV NS3h conf=91.2*;SSB FP counter=93.9*;Cy5 SSB interf=0.836;Cy5 fluor confirm=0.76*
O=C(Nc1ccc(Cl)cc1C(=O)c1ccccc1)c1cncc(Br)c1,11.4,0.944,
COc1cccc(C=C2C(=O)NC(=O)NC2=O)c1,31.7,0.982,
CCOP(=O)(OCC)C1(O)C(=O)Nc2ccc(Br)cc21 (configuration not stated),7.4,0.97,
O=C(O)[C@H]1C2CCCCC2=C2CCCCC2[C@@H]1c1ccccc1 (some centres not stated),7.9,0.991,
O=C1NC(=S)NC(=O)C1=Cc1ccc(-c2cc(Cl)c([N+](=O)[O-])cc2Cl)o1,24.6,0.879,
O=C1NC(=S)N(c2ccccc2)C(=O)/C1=C/c1ccc(-c2ccc(C(=O)O)c(Cl)c2)o1,68.2*,1.08,HCV NS3h conf=65.8*;SSB FP counter=95.1*;Cy5 SSB interf=0.841;Cy5 fluor confirm=0.926
CCCc1ccc(OCCNc2ccc([N+](=O)[O-])c3cccnc23)cc1,10.9,1.02,
Cc1ccc(-n2c(C)cc(/C=C3\C(=O)NC(=S)N(c4ccccc4)C3=O)c2C)cc1,0.3,0.974,
COc1ccc(C(c2c(O)c3ccccc3oc2=O)c2c(O)c3ccccc3oc2=O)cc1CSc1ccccn1,37.5,0.833,
CN1CN(Cc2ccccc2)CN/C1=N\[N+](=O)[O-],0.7,1.02,
C1CCC2(C1)NN2CCN1NC12CCCC2 (configuration not stated),-9.3,1.04,
Cc1ccc(C)n1-c1ccc(N2CCNCC2)c([N+](=O)[O-])c1,-18.5,0.317*,
O=[N+]([O-])c1ccc(N2CCCC2)c(F)c1Br,-3.4,0.838,
Cc1ccccc1-n1c(/C=C/c2ccc3c(c2)OCO3)nc2ccccc2c1=O,2.2,1.01,
COC(=O)CCP(C)(=O)OCC(C)C (configuration not stated),-10.2,0.991,
CC(Nc1ccc([N+](=O)[O-])c2cccnc12)c1ccc(Br)cc1 (configuration not stated),25.8,0.677*,
Nc1ccc(Br)cc1C(=O)c1ccccc1F,-1.9,1.04,
CCCCOc1cc(C)cc2oc(=O)c3c(c12)CCC3,14.5,1.02,
O=C(CCN1CCOCC1)Nc1ccc(Br)cc1C(=O)c1ccccc1,3.1,1.05,
Cc1ccc(N2C(=O)NC(=O)/C(=C\C=C\c3ccccc3)C2=O)cc1,13.6,0.907,
O=C(Cn1c[n+]([N-][N+](=O)[O-])cn1)N1CCN(C(=O)Cn2c[n+]([N-][N+](=O)[O-])cn2)CC1,0.0,1.06,
COc1ccc(C=C2C(=O)NC(=S)NC2=O)c(OC)c1,11.0,0.775*,
CC1=NN(c2ccccc2)C(=O)C1=Cc1c(O)[nH]c(=O)[nH]c1=O,14.1,0.707*,
Cc1cc([N+](=O)[O-])nn1CC(=O)Nc1ccc(Cl)cc1C(=O)c1ccccc1,8.7,0.569*,
SMILES,NS3h inh CB,Cy5 interf NS3h,others
O=[N+]([O-])c1ccc(NCCCO)c2ncccc12,-13.7,0.927,
COc1ccc2[nH]cc(CCN)c2c1,6.6,0.756*,
CC1(C)C(c2ccccc2)=NC(c2cccnc2)N1O (configuration not stated),-0.7,1.07,
O=C(Cn1c[n+]([N-][N+](=O)[O-])cn1)Nc1ccc(NC(=O)Cn2c[n+]([N-][N+](=O)[O-])cn2)cc1,-5.6,0.757*,
COC(=O)c1[nH]cnc1C(=O)Nc1ccc(Cl)cc1C(=O)c1ccccc1,16.1,0.72*!,
Cc1ccc(N2C(=O)/C(=C/c3ccc(-c4cccc(C(=O)O)c4)o3)C(=O)NC2=S)cc1,83.0*,1.04,HCV NS3h conf=55.2*;SSB FP counter=104.9*;Cy5 SSB interf=0.811;Cy5 fluor confirm=0.927
Cc1ccc(NC(=O)c2nc[nH]c2C(=O)Nc2ccc(Br)cc2C(=O)c2ccccc2)cc1,-1.6,1.08,
O=[N+]([O-])c1ccc(NCC(O)c2ccccc2)c2ncccc12 (configuration not stated),35.7,0.652*,
